The record followed here is PubChem BioAssay (NCI).

The panel holds about 83,000 compounds, 20% with a hit somewhere; the sample as a whole holds those more often.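 Testing used 96-well plates and a 48-hour single-concentration exposure. Example: -40 means 40% of the starting cells died.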 The source made the active and inactive calls. Rule for the calls: active = growth percent below 10; inactive = the rest.

One assay deals with BT-549 breast. As to the kind of experiment: NCI-60 one-dose screen, 48 h (100 = growth as untreated, 0 = no growth, -100 = all killed). As to conditions: 10 µM unless noted.
For the molecule `C=C1C(=O)O[C@H]2[C@H]1CC/C(COC(=O)/C=C\C(=O)NCc1ccc(Cn3c(=O)sn(CCCCC)c3=O)cc1)=C\CC[C@@]1(C)O[C@@H]21`, the growth is 85.8% (inactive).
Turning to `O=P(O)(O)OCC1OC(n2cnc3c(NCc4ccco4)ncnc32)C(O)C1O` (centres undefined), the growth was -12.3% (active).
On to `Cc1ccc(S(=O)(=O)c2nc(-c3ccccc3)oc2Sc2nc3ccccc3s2)cc1`, for which the growth was 17.6% (inactive).
Regarding `CCCn1cnc2c(c1=N)C(c1ccc(F)cc1)c1sc3c(F)cccc3c1O2` (centres undefined), the growth was 63.9% (inactive).
With `CN1C(=O)/C(=C2\SC(=Nc3ccccc3)N(Nc3ccccc3)C2=O)c2ccccc21`, the growth was 109% (inactive).

A further assay relates to MDA-MB-435 melanoma. Described as above. The note with it: 10 µM unless noted.
As for `OCCNCCNC(Cc1ccc(Cl)cc1)c1ccccc1` (centres undefined), the growth is 98.6% (inactive).
With `CC1=C(C(=O)Nc2nc(-c3ccc(Cl)cc3)cs2)[C@H](c2ccc(O)cc2)NC(=O)N1`, the growth is 101% (inactive).
On to `O=C(N/N=C\c1cccc([N+](=O)[O-])c1)N/N=C/c1cccc([N+](=O)[O-])c1`, for which the growth is 108% (inactive).
With `CC1C(/C=N/NC(N)=S)C(C#N)(C#N)C1(C#N)C#N` (centres undefined), the growth is 98.3% (inactive).
Same read-out and setting: to `CN(C)CCCNC(=O)c1cncnc1Nc1ccc(OCc2cccc(F)c2)c(Cl)c1` belongs -88.6% (active); to `C=C1C(=O)O[C@H]2[C@H]1CC/C(COC(=O)/C=C\C(=O)NCc1ccc(Cn3c(=O)sn(CCCl)c3=O)cc1)=C\CC[C@@]1(C)O[C@@H]21`, 65.8% (inactive).
For the molecule `CC1(C)OB(O)c2cc(-c3nc4ccc5[nH]ncc5c4c4c3CCCC4)ccc21`, the growth is 48.8% (inactive).
As for `N=C(N)c1ccc(-c2ccc(-c3ccccc3)s2)cc1`, the growth is 12% (inactive).
For `COc1ccc(CCN(CC(=O)N(CC(N)=O)C2CCC[C@@H]2OCc2ccccc2)C(=O)CN(C(=O)CN(CCc2ccc(Cl)cc2)C(=O)CN(C(=O)CN(C)Cc2ccccc2F)[C@H](C)C2CCCCC2)[C@H](C)C2CCCCC2)cc1OC` (some centres undefined), the growth is 26% (inactive).
The same measure, in the same setting: the result for `Cc1nnc(-c2ccc3c(c2)nc(/C=C/c2ccccc2)n3C2CCCCC2)o1` reads 83.8% (inactive).
Regarding `Nn1c(=O)c(=O)[nH]c2c(cnn2-c2ccccc2)c1=O`, the growth was 107% (inactive).
On the same count and under the same terms, to `O=C(O)[C@@H](Cc1ccc2ccccc2c1)NC(=O)n1c2ccccc2c2ccccc21` belongs -53% (active); to `C=CCC(CCCC)(C(=O)OCC)C(=O)OCC`, 110% (inactive); to `C#COc1cccc(Nc2ncnc3cc(NC(=O)[C@@H](C)Cl)ccc23)c1`, -58.4% [6.25 µM] (active).
As for `CC(C)CCN(CCC(C)C)CC(O)c1cc2c(c3ccccc13)CCCC2` (centres undefined), the growth was 98.4% (inactive).
With `O=C(CSc1nnc(-c2cc(-c3ccccc3)nc3ccccc23)n1-c1ccccc1)Nc1ccc(C(=O)/C=C/c2ccc(Cl)cc2)cc1`, the growth is 96.5% (inactive).
Regarding `CCCCNC(=O)Oc1ccc(/C(=C(/C)Cc2ccc(OC)cc2)c2ccc(OCCN3CCCCCC3)cc2)cc1`, the growth is 90.5% (inactive).
Consider `O=C1C(Nc2ccccn2)=C(I)C(=O)c2ncccc21`, for which the growth is -82.2% (active).
With `Cn1cc(-c2csc(-c3c[nH]c4ccc(F)cc34)n2)c2ccnc(Cl)c21`, the growth is 88.2% (inactive).
Regarding `CC(C)(C)c1cc(Cl)c(O)c(CNCCO)c1`, the growth is 101% (inactive).
With `Oc1c(CN2CCCC2)cc(CSCc2ccccc2)c2cccnc12`, the growth is 21.2% (inactive).
For `O=C(CCSc1nnc2n(Cc3ccccc3)c(=O)c3c4c(sc3n12)CCCC4)N1CCN(c2ccccc2)CC1`, the growth was 91.2% (inactive).
With `O=c1c2c3c(sc2n2c(-c4cc(-c5ccccc5)no4)nnc2n1Cc1ccccc1)CCCC3`, the growth is 106% (inactive).
With `CCOC(=O)C1=C(C)/C(=C\c2[nH]c(C)c(C(=O)OCC)c2C)N=C1C`, the growth is 80.6% (inactive).
Consider `NS(=O)(=O)c1ccc(C(=O)NN2C(=O)c3c(Br)c(Br)c(Br)c(Br)c3C2=O)cc1`, for which the growth was 103% (inactive).
As to `CCN(CC)CCN1C(=O)c2c(c(C)c3c(oc4ccc(OC)cc43)c2C)C1=O`, the growth was 104% (inactive).
Same read-out and setting: the result for `COc1cc(Cl)c(C)cc1NC(=O)c1cc2ccccc2cc1O` reads 3.68% (active); that for `COc1cc(NC(=O)c2cncnc2Nc2ccc3c(ccn3Cc3ccccn3)c2)cc(OC)c1`, -6.69% (active).
Take `CCCCNc1nnc2n(Cc3ccccc3)c(=O)c3c4c(sc3n12)CCCC4`: the growth was 51.8% (inactive).
Consider `C=CCOC(=O)C1=C(C)N(CC)C(=O)NC1c1c(Cl)n(C)c2ccccc12` (centres undefined), for which the growth is 98.1% (inactive).
As for `CNC1=CC(=O)c2c(C(=O)OC)c(C)[n+]([O-])c(C)c2C1=O`, the growth was -17.3% (active).
As for `O=C(/C=C/c1ccc(Oc2ccc(Br)cc2)cc1)c1ccc(Br)cc1`, the growth was 93% (inactive).
With `CC(=O)/C(=C/c1ccc([N+](=O)[O-])cc1)C(=O)c1ccccc1`, the growth is 77.3% (inactive).
On to `COc1ccc2[nH]cc(-c3nc(-c4c[nH]c5c(Cl)nccc45)cs3)c2c1`, for which the growth is 51.8% (inactive).
As to `C=C1C(=O)O[C@H]2[C@H]1CC/C(COC(=O)/C=C\C(=O)NCc1ccc(Cn3c(=O)sn(CCCCC)c3=O)cc1)=C\CC[C@@]1(C)O[C@@H]21`, the growth is 60.6% (inactive).
`O=P(O)(O)OCC1OC(n2cnc3c(NCc4ccco4)ncnc32)C(O)C1O` (centres undefined): the growth is 16.2% (inactive).
For `Cc1ccc(S(=O)(=O)c2nc(-c3ccccc3)oc2Sc2nc3ccccc3s2)cc1`, the growth is 54.7% (inactive).
The same measure, in the same setting: the result for `CCCn1cnc2c(c1=N)C(c1ccc(F)cc1)c1sc3c(F)cccc3c1O2` (centres undefined) reads -35.6% (active); that for `CN1C(=O)/C(=C2\SC(=Nc3ccccc3)N(Nc3ccccc3)C2=O)c2ccccc21`, 106% (inactive).
